Test results published in the supplement of paper PMC10849652.
Targets with a hit are over-represented here; the source holds about 7,900 in all. About 0.6% of all pairs of compound and target were hits.

How the values were obtained:
Assay in all cases: log2 fold change, soluble protein after heating vs DMSO (PISA); higher = thermal stabilisation; K562 cells, 10 uM, 30 min; active = over 0.2 and 3.5 SD of the protein, either way, in both replicates (recomputed)
[1] = compound: CS(=O)(=O)c1ccc(-c2cnc(N)c(C(=O)Nc3ccccc3)n2)cc1
Procedure, shortened: (§1)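 Aliquots of K562 cells (2×10^6 cells/mL) treated with 10 μM compound for 30 min were heated for 3 min over 48°C-58°C. After pooling and extraction in PBS with 0.5% NP-40 at 4°C, soluble protein from a 21,000xg, 90 min spin was quantified by TMTpro 16plex LC-MS/MS with channel sums equalised. Thermal stability is expressed against control samples, from duplicates, as a log2 fold change.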

crizotinib = compound: C[C@@H](Oc1cc(-c2cnn(C3CCNCC3)c2)cnc1N)c1c(Cl)ccc(F)c1Cl [crizotinib]
Procedure, shortened: as §1

[2] = compound: C[C@@H]1COCCN1C2=NC(=NC(=C2)C3(CC3)S(=O)(=O)C)C4=C5C=CNC5=CC=C4
Procedure, shortened: as §1

[3] = compound: C[C@H](C1=CC=C(C=C1)C(=O)NC2=C3C=CNC3=NC=C2)N
Procedure, shortened: as §1

duvelisib = compound: C[C@H](Nc1ncnc2nc[nH]c12)c1cc2cccc(Cl)c2c(=O)n1-c1ccccc1 [duvelisib]
Procedure, shortened: as §1

gandotinib = compound: Cc1cc(Nc2cc(CN3CCOCC3)c3nc(C)c(Cc4ccc(Cl)cc4F)n3n2)n[nH]1 [gandotinib]
Procedure, shortened: as §1

tozasertib = compound: Cc1cc(Nc2cc(N3CCN(C)CC3)nc(Sc3ccc(NC(=O)C4CC4)cc3)n2)n[nH]1 [tozasertib]
Procedure, shortened: as §1

[4] = compound: Cc1cc(SCc2sc(-c3ccc(C(F)(F)F)cc3)nc2C)ccc1OCC(=O)O
Procedure, shortened: as §1

doramapimod = compound: Cc1ccc(-n2nc(C(C)(C)C)cc2NC(=O)Nc2ccc(OCCN3CCOCC3)c3ccccc23)cc1 [doramapimod]
Procedure, shortened: as §1

ispinesib = compound: Cc1ccc(C(=O)N(CCCN)[C@@H](c2nc3cc(Cl)ccc3c(=O)n2Cc2ccccc2)C(C)C)cc1 [ispinesib]
Procedure, shortened: as §1

Measured: log2 fold change

TJP2 isoform 7 (UniProt Q9UDY2)
Chain of UniProt Q9UDY2 (Q9UDY2 whole entry, looked up): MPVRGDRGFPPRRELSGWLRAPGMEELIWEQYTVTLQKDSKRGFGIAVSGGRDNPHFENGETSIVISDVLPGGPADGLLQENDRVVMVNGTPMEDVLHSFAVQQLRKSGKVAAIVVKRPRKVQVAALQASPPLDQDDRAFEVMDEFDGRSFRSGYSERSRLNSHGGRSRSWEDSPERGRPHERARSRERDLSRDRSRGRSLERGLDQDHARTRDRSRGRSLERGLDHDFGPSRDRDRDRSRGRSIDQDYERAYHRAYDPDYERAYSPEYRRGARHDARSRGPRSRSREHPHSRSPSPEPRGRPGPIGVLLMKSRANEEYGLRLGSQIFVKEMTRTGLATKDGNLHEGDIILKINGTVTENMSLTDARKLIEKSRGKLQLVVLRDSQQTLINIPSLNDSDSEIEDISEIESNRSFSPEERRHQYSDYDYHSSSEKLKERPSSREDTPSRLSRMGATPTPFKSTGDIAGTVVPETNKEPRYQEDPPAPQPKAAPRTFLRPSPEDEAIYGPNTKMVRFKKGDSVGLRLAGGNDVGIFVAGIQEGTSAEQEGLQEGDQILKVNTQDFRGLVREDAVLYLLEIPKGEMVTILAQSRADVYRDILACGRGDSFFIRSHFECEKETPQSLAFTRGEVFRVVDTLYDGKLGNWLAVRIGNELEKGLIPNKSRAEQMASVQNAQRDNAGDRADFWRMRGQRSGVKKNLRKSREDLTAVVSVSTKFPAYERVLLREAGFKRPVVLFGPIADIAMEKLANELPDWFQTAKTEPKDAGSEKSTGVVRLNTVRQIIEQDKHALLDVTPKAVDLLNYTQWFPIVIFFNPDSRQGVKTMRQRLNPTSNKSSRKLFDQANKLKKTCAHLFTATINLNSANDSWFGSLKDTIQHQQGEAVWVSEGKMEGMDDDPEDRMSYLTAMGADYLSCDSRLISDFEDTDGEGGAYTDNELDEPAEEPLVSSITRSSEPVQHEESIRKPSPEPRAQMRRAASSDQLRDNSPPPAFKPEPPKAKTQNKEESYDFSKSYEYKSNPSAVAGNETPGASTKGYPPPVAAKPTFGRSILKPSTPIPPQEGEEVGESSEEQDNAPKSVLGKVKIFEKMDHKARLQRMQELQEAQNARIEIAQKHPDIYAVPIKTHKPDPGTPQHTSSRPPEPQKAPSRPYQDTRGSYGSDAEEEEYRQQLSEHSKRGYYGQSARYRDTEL
inactive: [1] 0.006 | crizotinib -0.026 | [2] 0.064 | [3] -0.017 | duvelisib 0.056 | gandotinib -0.089 | tozasertib 0.071 | [4] 0.071 | doramapimod 0.068 | ispinesib -0.065

STX17 (UniProt P56962)
inactive: [1] 0.197 | crizotinib -0.27 | [2] 0.025 | [3] -0.171 | duvelisib -0.156 | gandotinib -0.026 | tozasertib -0.031 | [4] 0.001 | doramapimod 0.031 | ispinesib -0.246

SUPT16H (UniProt Q9Y5B9)
inactive: [1] 0.138 | crizotinib -0.062 | [2] 0.251 | [3] -0.093 | duvelisib 0.084 | gandotinib -0.024 | tozasertib 0.234 | [4] 0.248 | doramapimod -0.047 | ispinesib 0.028

SORT1 (UniProt Q99523)
Chain of UniProt Q99523 (Q99523 whole entry, looked up): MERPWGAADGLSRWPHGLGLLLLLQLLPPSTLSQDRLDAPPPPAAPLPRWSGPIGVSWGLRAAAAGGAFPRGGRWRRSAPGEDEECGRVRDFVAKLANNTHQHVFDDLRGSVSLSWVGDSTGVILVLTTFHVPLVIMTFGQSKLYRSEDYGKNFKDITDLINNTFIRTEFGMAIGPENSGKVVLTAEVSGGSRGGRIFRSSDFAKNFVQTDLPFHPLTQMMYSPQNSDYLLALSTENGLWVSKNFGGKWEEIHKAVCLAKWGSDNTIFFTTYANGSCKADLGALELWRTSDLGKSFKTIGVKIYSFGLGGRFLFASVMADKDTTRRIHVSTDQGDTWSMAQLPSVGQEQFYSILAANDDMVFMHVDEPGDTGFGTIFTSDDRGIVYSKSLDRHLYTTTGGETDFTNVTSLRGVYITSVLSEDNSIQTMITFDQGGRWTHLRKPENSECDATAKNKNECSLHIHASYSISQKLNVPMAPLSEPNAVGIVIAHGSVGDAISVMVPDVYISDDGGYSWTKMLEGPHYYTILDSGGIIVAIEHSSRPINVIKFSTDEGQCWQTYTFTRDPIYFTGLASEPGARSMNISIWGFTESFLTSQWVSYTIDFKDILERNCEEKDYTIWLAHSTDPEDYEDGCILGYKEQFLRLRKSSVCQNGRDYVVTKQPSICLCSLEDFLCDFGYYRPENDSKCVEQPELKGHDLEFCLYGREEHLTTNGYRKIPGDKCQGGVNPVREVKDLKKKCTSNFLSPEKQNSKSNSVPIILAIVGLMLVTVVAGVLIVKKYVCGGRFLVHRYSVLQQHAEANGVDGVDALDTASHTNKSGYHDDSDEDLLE
active: crizotinib -0.742
inactive: [1] 0.007 | [2] -0.019 | [3] -0.051 | duvelisib 0.023 | gandotinib -0.069 | tozasertib -0.001 | [4] -0.066 | doramapimod -0.042 | ispinesib -0.032

STARD3NL (UniProt O95772)
Chain of UniProt O95772 (O95772 whole entry, looked up): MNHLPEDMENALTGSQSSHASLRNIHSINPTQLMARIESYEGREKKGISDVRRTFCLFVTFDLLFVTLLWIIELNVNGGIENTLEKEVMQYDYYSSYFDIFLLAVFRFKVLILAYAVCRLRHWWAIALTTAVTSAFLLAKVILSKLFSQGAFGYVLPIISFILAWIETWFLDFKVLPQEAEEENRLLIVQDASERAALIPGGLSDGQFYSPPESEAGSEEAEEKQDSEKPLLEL
inactive: [1] -0.011 | [2] 0.055 | [3] -0.067 | duvelisib 0.111 | gandotinib -0.14 | tozasertib 0.03 | [4] -0.058 | doramapimod 0.063 | ispinesib -0.256
active: crizotinib -0.448

STAM2 (UniProt O75886)
inactive: [1] 0.114 | crizotinib -0.008 | [2] 0.041 | [3] -0.049 | duvelisib -0.031 | gandotinib -0.126 | tozasertib 0.054 | [4] 0.028 | doramapimod -0.022 | ispinesib -0.049

STAT5A (UniProt P42229)
inactive: [1] 0.02 | crizotinib -0.002 | [2] 0.08 | [3] -0.036 | duvelisib 0.019 | gandotinib -0.033 | tozasertib 0.119 | [4] 0.14 | doramapimod -0.047 | ispinesib 0.275

TGFBRAP1 (UniProt Q8WUH2)
Chain of UniProt Q8WUH2 (Q8WUH2 whole entry, looked up): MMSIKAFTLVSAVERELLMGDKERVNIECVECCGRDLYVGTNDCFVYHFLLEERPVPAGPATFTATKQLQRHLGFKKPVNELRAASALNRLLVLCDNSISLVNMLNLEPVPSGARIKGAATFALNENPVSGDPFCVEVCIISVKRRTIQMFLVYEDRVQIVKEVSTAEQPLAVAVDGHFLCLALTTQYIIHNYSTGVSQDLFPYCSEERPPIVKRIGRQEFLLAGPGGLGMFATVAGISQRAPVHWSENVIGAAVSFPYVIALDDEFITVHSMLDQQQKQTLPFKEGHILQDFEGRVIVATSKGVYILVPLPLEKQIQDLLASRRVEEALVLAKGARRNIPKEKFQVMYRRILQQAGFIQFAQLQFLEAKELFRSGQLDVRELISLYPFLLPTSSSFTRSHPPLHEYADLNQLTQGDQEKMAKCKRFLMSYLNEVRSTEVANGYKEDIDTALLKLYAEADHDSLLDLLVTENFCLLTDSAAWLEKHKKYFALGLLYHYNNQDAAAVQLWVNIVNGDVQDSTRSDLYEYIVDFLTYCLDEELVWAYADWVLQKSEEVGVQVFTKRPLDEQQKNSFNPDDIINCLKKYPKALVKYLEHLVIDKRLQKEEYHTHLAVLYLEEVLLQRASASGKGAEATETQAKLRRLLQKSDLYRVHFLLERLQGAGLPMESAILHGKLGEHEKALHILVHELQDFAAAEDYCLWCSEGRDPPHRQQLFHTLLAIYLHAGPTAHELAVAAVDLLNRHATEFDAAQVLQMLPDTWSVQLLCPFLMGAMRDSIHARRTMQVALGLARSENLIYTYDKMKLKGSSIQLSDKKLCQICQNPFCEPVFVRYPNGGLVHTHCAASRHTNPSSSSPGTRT
inactive: [1] -0.081 | crizotinib -0.367 | [2] 0.051 | [3] 0.067 | duvelisib -0.088 | gandotinib -0.142 | tozasertib 0.051 | [4] 0.087 | doramapimod 0 | ispinesib -0.221

TIPRL (UniProt O75663)
Chain of UniProt O75663 (O75663 whole entry, looked up): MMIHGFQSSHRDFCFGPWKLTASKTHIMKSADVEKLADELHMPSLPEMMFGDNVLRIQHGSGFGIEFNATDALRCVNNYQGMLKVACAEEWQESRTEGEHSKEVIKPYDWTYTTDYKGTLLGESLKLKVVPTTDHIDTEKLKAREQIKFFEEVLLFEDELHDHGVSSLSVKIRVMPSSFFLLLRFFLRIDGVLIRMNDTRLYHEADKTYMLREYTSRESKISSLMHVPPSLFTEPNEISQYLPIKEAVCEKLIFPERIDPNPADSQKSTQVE
inactive: [1] 0.065 | crizotinib -0.167 | [2] 0.143 | [3] -0.023 | duvelisib -0.016 | gandotinib -0.159 | tozasertib -0.011 | [4] 0.065 | doramapimod -0.034 | ispinesib -0.055

SLC38A9 (UniProt Q8NBW4)
active: ispinesib -0.474
inactive: [1] 0.165 | crizotinib -0.201 | [2] 0.052 | [3] 0.003 | duvelisib 0.081 | gandotinib -0.018 | tozasertib 0.001 | [4] -0.058 | doramapimod 0.067

SLC4A2 (UniProt P04920)
inactive: [1] 0.114 | crizotinib -0.053 | [2] 0.013 | [3] 0.126 | duvelisib -0.015 | gandotinib -0.075 | tozasertib -0.069 | [4] -0.058 | doramapimod 0.07 | ispinesib -0.099

STXBP5 (UniProt Q5T5C0)
inactive: [1] -0.021 | crizotinib -0.024 | [2] 0.006 | [3] 0.047 | duvelisib 0.066 | gandotinib -0.029 | tozasertib 0.017 | [4] -0.002 | doramapimod 0.026 | ispinesib -0.058

SSB (UniProt P05455)
inactive: [1] -0.159 | crizotinib 0.022 | [2] -0.085 | [3] -0.05 | duvelisib -0.033 | gandotinib -0.103 | tozasertib 0.048 | [4] 0.003 | doramapimod 0.013 | ispinesib -0.02

TBC1D9B (UniProt Q66K14)
Chain of UniProt Q66K14 (Q66K14 whole entry, looked up): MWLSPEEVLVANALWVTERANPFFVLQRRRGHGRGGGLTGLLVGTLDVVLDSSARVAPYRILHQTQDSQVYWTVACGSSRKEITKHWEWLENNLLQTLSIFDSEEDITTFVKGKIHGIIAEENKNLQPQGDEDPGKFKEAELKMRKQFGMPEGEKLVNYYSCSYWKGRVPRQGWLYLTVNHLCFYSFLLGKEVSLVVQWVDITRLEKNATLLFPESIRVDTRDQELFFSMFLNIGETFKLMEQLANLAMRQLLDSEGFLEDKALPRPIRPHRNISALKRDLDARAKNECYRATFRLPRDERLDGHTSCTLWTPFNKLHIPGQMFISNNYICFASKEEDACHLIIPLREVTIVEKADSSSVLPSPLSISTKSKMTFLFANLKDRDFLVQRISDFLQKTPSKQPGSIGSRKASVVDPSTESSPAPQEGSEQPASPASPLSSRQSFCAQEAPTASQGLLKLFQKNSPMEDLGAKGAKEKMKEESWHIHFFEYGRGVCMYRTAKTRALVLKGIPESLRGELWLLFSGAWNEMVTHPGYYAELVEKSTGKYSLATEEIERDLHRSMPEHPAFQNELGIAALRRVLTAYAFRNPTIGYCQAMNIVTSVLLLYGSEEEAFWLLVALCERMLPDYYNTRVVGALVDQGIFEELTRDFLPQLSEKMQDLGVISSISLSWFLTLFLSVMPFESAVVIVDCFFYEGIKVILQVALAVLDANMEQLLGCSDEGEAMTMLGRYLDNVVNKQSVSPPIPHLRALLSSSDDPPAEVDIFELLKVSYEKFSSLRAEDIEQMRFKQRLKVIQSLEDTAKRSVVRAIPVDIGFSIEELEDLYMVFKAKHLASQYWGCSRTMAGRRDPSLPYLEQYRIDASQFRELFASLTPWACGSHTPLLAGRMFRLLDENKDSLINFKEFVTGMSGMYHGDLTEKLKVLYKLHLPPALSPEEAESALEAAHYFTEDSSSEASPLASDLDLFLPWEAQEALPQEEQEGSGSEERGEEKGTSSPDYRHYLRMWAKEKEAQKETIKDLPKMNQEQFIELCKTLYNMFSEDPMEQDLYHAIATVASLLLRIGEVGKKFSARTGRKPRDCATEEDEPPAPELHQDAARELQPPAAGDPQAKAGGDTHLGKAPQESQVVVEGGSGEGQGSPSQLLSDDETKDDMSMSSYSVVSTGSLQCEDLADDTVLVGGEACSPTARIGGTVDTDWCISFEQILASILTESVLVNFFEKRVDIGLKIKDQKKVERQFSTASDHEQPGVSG
inactive: [1] 0.041 | crizotinib -0.084 | [2] 0.016 | [3] 0.008 | duvelisib 0.01 | gandotinib 0.024 | tozasertib 0.055 | [4] 0.072 | doramapimod 0.007 | ispinesib -0.127

SLC25A4 (UniProt P12235)
Chain of UniProt P12235 (P12235 whole entry, looked up): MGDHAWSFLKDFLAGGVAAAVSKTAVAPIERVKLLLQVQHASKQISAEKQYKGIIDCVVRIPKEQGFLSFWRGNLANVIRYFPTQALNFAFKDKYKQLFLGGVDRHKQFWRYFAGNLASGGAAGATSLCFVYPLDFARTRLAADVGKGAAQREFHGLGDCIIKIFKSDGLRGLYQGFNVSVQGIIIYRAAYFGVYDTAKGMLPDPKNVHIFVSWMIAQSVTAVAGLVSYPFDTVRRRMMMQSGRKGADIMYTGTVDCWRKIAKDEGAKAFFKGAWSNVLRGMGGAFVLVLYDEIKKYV
inactive: [1] 0.004 | crizotinib 0.112 | [2] 0.093 | [3] 0.01 | duvelisib 0.012 | gandotinib -0.004 | tozasertib -0.072 | [4] -0.034 | doramapimod -0.053 | ispinesib 0.028
